As a reminder, the inhibition is the relative decrease from the control value, in per cent.

The structures appear in SMILES notation.

Assay [1] has as its target Mitogen-activated protein kinase kinase kinase kinase 4 (Homo sapiens) (UniProt O95819). As to conditions: at 1 µM.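 Note: reported figure is an averaged inhibition value.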
Assay [2] addresses Dual specificity mitogen-activated protein kinase kinase 1 (Homo sapiens) (UniProt Q02750). As to conditions: at 0.1 µM.
Assay [3] shares this target. The settings on record: at 1 µM.
Assay [4] addresses Misshapen-like kinase 1 (Homo sapiens) (UniProt Q8N4C8). The settings on record: at 0.1 µM.
The target is the same in assay [5]. The settings on record: at 1 µM.
Assay [6] addresses T1, Serine/threonine-protein kinase 4 (Homo sapiens) (UniProt Q13043).
T1 sequence (whole entry): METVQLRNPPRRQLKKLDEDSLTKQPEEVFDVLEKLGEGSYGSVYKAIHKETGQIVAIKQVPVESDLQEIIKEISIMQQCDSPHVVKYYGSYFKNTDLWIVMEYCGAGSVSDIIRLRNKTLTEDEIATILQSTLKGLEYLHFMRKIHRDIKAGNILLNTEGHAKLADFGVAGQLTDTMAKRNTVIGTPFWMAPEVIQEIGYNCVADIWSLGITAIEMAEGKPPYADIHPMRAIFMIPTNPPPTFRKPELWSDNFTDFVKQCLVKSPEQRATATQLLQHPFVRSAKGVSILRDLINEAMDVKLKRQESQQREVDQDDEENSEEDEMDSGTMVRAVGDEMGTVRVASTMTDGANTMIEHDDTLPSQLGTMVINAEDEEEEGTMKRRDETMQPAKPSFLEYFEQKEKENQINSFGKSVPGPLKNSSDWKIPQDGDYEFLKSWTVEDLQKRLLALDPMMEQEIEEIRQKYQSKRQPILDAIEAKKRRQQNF
As to conditions: at 0.1 µM.

Assay [7] concerns the target T1, Serine/threonine-protein kinase 4 (Homo sapiens). As to conditions: at 1 µM.
Assay [8] deals with T2, Serine/threonine-protein kinase 3 (Homo sapiens) (UniProt Q13188).
T2 sequence (whole entry): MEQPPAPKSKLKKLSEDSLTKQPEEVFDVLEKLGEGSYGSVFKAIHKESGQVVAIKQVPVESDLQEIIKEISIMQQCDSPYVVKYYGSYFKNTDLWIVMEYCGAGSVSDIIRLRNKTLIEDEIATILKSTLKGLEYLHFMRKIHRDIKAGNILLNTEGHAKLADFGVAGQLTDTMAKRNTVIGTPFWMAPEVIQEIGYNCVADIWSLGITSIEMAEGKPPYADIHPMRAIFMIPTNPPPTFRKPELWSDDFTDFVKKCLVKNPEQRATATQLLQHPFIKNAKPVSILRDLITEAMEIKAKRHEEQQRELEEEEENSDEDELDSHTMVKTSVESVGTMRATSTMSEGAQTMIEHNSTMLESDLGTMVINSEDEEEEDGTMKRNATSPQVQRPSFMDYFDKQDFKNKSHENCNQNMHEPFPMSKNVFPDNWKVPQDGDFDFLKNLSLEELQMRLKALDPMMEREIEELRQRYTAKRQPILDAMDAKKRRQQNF
The settings on record: at 0.1 µM.

Assay [9] has as its target T2, Serine/threonine-protein kinase 3 (Homo sapiens). As to conditions: at 1 µM.
In assay [10] the target is Serine/threonine-protein kinase 26 (Homo sapiens) (UniProt Q9P289). The settings on record: at 0.1 µM.
Chain of Serine/threonine-protein kinase 26 (Homo sapiens) (Q9P289 2-416 limits assumed): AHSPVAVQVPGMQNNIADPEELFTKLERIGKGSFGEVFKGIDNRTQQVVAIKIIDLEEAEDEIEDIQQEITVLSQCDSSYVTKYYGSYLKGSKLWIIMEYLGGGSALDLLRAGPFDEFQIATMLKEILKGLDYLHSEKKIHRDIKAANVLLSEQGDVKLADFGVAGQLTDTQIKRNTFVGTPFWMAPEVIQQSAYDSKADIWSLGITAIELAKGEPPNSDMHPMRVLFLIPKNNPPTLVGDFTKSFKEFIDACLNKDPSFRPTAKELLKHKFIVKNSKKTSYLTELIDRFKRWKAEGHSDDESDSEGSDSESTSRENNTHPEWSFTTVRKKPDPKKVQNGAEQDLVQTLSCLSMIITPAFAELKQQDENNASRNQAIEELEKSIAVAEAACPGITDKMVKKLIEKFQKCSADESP
Assay [11] shares this target. The settings on record: at 1 µM.
The target of assay [12] is Serine/threonine-protein kinase PAK 1 (Homo sapiens) (UniProt Q13153). As to conditions: at 0.1 µM.
For assay [13] the target is unchanged. As to conditions: at 1 µM.
The target of assay [14] is Serine/threonine-protein kinase PAK 2 (Homo sapiens) (UniProt Q13177). As to conditions: at 0.1 µM.
Chain of Serine/threonine-protein kinase PAK 2 (Homo sapiens) (Q13177 whole entry): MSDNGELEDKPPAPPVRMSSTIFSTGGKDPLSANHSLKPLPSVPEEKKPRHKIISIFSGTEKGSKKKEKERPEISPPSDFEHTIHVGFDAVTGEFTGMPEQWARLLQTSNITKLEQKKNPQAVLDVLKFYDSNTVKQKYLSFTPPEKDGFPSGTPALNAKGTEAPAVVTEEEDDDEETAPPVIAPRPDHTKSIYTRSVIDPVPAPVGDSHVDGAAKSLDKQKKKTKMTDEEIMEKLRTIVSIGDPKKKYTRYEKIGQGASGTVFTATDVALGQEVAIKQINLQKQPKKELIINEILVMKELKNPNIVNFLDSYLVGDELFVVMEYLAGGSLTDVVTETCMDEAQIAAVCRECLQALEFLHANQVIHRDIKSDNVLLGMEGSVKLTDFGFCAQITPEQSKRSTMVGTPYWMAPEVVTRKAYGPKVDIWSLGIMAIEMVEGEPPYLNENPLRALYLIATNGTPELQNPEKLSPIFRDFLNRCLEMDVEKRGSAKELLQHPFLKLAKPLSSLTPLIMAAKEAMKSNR
Assay [15] shares this target. As to conditions: at 1 µM.
For assay [16], the target named is Serine/threonine-protein kinase PAK 3 (Homo sapiens) (UniProt O75914). As to conditions: at 0.1 µM.
Chain of Serine/threonine-protein kinase PAK 3 (Homo sapiens) (O75914 whole entry, looked up): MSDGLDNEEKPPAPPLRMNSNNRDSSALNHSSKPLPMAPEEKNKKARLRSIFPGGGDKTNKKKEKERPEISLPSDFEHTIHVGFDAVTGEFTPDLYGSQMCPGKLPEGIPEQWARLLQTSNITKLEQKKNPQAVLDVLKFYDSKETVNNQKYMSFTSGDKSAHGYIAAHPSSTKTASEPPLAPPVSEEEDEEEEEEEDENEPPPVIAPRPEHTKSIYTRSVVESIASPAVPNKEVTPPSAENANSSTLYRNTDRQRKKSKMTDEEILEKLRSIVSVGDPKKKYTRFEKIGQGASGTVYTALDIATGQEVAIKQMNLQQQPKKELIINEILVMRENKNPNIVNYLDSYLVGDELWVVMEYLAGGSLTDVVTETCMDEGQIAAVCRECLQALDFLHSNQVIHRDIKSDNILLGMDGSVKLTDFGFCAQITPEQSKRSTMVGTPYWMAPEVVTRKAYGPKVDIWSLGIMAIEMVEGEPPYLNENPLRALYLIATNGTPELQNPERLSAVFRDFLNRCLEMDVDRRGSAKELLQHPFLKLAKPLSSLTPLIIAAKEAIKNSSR
The target is the same in assay [17]. The settings on record: at 1 µM.
The target of assay [18] is Serine/threonine-protein kinase PAK 5 (Homo sapiens) (UniProt Q9P286). As to conditions: at 0.1 µM.
Assay [19] has the same target. The settings on record: at 1 µM.
In assay [20] the target is Serine/threonine-protein kinase PAK 6 (Homo sapiens) (UniProt Q9NQU5). The settings on record: at 0.1 µM.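 Note: mean PAK6 inhibition reported from the GSK PKIS screen.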
Chain of Serine/threonine-protein kinase PAK 6 (Homo sapiens) (Q9NQU5 whole entry, looked up): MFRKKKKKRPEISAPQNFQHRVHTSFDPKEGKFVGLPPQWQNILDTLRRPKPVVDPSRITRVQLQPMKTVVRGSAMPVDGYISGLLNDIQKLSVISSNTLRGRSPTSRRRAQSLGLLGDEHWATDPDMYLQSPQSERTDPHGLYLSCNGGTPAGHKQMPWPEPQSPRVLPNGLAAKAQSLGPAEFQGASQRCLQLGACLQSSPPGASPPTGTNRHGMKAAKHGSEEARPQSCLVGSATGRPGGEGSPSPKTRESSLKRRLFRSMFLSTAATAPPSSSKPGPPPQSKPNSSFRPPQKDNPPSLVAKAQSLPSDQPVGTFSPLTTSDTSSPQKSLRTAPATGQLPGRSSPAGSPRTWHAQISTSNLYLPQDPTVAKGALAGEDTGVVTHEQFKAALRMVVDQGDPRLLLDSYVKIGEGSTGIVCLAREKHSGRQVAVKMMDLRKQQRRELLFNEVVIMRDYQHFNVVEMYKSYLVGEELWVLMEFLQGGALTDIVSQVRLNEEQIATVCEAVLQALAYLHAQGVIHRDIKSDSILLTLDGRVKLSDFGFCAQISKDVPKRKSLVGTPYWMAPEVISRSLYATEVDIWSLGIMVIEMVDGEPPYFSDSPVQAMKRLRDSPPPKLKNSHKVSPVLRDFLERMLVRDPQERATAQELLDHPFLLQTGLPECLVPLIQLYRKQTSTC

Chain of Misshapen-like kinase 1 (Homo sapiens) (Q8N4C8 whole entry, looked up): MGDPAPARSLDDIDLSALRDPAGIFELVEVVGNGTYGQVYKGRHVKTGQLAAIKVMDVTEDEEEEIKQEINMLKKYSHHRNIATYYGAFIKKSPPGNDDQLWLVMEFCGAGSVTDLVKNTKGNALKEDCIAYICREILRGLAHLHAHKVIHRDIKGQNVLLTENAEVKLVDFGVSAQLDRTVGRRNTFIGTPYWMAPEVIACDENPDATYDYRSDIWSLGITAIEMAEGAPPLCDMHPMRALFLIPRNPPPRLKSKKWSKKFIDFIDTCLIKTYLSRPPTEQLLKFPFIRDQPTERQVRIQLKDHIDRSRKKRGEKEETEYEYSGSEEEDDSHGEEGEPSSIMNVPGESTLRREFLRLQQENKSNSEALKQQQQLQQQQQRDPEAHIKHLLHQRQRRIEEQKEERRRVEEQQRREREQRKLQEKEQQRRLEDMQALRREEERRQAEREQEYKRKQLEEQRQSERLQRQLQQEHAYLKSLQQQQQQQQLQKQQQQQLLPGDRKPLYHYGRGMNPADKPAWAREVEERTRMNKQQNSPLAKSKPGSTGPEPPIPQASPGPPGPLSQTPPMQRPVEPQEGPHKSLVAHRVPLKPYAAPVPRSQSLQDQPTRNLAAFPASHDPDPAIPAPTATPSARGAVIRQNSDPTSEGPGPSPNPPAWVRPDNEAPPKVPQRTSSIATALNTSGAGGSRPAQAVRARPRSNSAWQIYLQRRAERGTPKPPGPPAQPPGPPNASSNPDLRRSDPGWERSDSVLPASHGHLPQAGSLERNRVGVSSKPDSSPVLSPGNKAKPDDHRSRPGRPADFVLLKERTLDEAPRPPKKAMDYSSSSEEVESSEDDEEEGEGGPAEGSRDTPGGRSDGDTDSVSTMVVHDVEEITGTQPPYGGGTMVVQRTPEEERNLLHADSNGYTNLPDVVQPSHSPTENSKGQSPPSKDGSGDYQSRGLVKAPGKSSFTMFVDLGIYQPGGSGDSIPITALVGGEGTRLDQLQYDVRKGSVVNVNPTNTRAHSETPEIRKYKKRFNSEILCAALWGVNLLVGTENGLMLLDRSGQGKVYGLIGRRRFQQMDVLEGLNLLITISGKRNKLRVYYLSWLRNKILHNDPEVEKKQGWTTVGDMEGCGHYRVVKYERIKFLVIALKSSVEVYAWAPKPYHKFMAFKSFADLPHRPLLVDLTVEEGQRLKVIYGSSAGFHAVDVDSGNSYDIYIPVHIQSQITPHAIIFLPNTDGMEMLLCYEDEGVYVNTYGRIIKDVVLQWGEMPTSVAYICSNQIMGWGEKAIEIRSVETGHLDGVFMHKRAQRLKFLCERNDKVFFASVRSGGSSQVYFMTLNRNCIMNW
Chain of Mitogen-activated protein kinase kinase kinase kinase 4 (Homo sapiens) (O95819 2-1239 limits assumed): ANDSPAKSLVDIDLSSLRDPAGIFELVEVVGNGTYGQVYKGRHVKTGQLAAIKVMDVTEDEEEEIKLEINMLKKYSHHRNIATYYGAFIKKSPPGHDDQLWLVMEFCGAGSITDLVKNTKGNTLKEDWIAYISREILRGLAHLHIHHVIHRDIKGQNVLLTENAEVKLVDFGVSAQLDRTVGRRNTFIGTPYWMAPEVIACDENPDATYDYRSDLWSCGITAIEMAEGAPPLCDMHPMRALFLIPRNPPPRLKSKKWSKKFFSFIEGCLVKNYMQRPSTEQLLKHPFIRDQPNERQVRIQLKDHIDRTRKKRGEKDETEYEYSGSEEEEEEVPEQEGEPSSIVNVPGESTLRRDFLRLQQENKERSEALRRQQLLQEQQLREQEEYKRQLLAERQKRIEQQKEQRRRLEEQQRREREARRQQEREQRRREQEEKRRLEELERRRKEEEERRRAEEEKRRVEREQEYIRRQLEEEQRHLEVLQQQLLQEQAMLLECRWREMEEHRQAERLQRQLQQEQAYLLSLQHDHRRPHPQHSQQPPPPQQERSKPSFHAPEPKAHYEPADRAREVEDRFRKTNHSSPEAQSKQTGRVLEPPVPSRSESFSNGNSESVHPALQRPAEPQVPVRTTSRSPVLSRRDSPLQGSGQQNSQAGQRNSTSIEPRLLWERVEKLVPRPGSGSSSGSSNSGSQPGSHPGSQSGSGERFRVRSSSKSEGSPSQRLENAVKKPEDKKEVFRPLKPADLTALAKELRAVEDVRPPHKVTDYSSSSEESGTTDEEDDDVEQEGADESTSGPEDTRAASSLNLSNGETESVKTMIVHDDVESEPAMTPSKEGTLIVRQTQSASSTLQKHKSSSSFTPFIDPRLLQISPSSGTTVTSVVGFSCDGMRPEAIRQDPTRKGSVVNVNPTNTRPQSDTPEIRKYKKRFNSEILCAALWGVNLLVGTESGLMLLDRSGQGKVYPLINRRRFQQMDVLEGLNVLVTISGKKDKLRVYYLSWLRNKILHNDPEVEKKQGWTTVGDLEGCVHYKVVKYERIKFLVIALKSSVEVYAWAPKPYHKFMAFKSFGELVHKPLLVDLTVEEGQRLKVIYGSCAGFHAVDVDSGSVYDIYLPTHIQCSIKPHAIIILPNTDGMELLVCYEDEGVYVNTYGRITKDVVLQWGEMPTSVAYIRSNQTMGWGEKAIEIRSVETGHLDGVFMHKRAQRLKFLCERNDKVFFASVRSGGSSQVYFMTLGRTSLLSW

On to `CCn1c(-c2nonc2N)nc2c(C#CC(C)(C)O)ncc(OC3CCNCC3)c21`, for which the inhibition in assay [1] amounted to 6.21%; in assay [2], 1.98%; in assay [3], 3.44%; in assay [4], 4.48%; in [5], 5.83%; in assay [6], 1.6%. In addition, the inhibition came out at 4.54% in assay [7]; 3.55% in assay [8]; 6.04% in assay [9]; 0.64% in [10]; 4.19% in assay [11]; 2.8% in [12]. Also, the inhibition is 8.91% in assay [13]; 1.98% in assay [14]; 13.5% in assay [15]; 2.99% in [16]; 8.39% in assay [17]; 34.6% in assay [18]. In addition, the inhibition in [19] is 80.1%; in assay [20], 14.6%.

In the case of `Fc1ccc(-c2nn3ccccc3c2-c2ccncc2)cc1`, the inhibition in [1] was 38.3%; in assay [2], 1.23%; in assay [3], 2.3%; in assay [4] it was 4.74%; in [5] it was 22.3%; in [6], 0.01%. Further, the inhibition in [7] is 0.15%; in assay [8] it was 0.09%; in assay [9] it was 0.63%; in assay [10] it was -1.27%; in assay [11], 2.42%; in assay [12], 3.29%. Moreover, the inhibition was 1.62% in [13]; -0.13% in assay [14]; -0.1% in assay [15]; 1.29% in [16]; 1.75% in assay [17]; -0.38% in [18]. The inhibition is -4.35% in assay [19] and 4.75% in [20].

`CC(=O)NCc1cccc(C#Cc2cncnc2Nc2ccc(OCc3cccc(F)c3)c(Cl)c2)c1`: the inhibition in [1] is 7.74%; in [2] it was 1.45%; in assay [3], 1.08%; in [4], 2.48%; in assay [5] it was 8.64%; in assay [6], 1.57%. The inhibition was 5.79% in assay [7]; 0.67% in assay [8]; 3.55% in assay [9]; -0.27% in assay [10]; 2.49% in assay [11]; 4.19% in [12]. Also, the inhibition in assay [13] is 4.46%; in assay [14], -0.34%; in assay [15], -0.13%; in assay [16], -0.22%; in assay [17] it was 0.22%; in assay [18] it was 2.64%. The results for the inhibition in [19] and in assay [20] were -5.66% and 3.99%, respectively.

As to `COC(=O)Nc1nc2ccc(Oc3ccc(NC(=O)Nc4cccc(Cl)c4)cc3)cc2[nH]1`, the inhibition was found to be 3.87% in assay [1]; 1.15% in [2]; 0.9% in assay [3]; 2.55% in assay [4]; 4.97% in assay [5]; 2.25% in assay [6]. For the same molecule, the inhibition in assay [7] was 1.87%; in assay [8] it was 3.48%; in assay [9], 4.19%; in assay [10] it was -1.11%; in [11], 1.03%; in assay [12] it was 5.21%. Further, the inhibition is 1.37% in assay [13]; -0.81% in assay [14]; 0.02% in assay [15]; 1.03% in [16]; 2.18% in [17]; 2.63% in [18]. In addition, the inhibition is 3.67% in assay [19] and -3.19% in assay [20].

`CN(C)CCOc1ccc(-c2nc(-c3ccncc3)c(-c3ccc4c(c3)CC/C4=N\O)[nH]2)cc1`: the inhibition in assay [1] was found to be 47.2%; in assay [2], 4.37%; in assay [3], 3.23%; in [4], 8.74%; in assay [5] it was 37.3%; in assay [6] it was 4.67%. For the same molecule, the inhibition in assay [7] was 6.56%; in [8], 4.63%; in assay [9], 4.58%; in assay [10], -1.19%; in assay [11], -0.6%; in assay [12], 4.61%. The inhibition in assay [13] worked out at 9.24%; in assay [14], 2.66%; in assay [15], 2.42%; in assay [16], 3.85%; in [17] it was 4.82%; in [18], 7.4%. Besides, the inhibition in [19] is 7.07%; in assay [20], -7.61%.

Consider `COc1cccc(-n2ncc3c(N/N=C/c4ccc(F)cc4)ncnc32)c1`, for which the inhibition in assay [1] came out at 21.2%; in assay [2], 4.9%; in assay [3] it was 3.13%; in assay [4] it was 7.39%; in assay [5] it was 17.2%; in [6], 7.56%. The inhibition in [7] is 9.41%; in assay [8] it was 9.36%; in assay [9], 9.98%; in [10], -1.54%; in [11], -2.12%; in assay [12], 4.83%. The inhibition in assay [13] was 7.12%; in assay [14], 2.32%; in assay [15], 2.24%; in assay [16], 4.66%; in [17], 4.91%; in assay [18] it was 9.72%. Further, the inhibition in assay [19] turned out to be 5.66%; in [20], 3.88%.

With `CCc1nn2ncccc2c1-c1ccnc(NC2CC2)n1`, the inhibition was found to be 5.59% in [1]; 2.65% in assay [2]; 2.39% in assay [3]; 3.11% in [4]; 3.73% in assay [5]; 1.74% in [6]. Besides, the inhibition in assay [7] was 3.6%; in [8], 1.75%; in assay [9], 5.22%; in assay [10], -1.35%; in [11], 1.56%; in assay [12], 3.36%. For the same molecule, the inhibition in assay [13] was 4.68%; in assay [14] it was 1.85%; in assay [15], 1.62%; in [16], 3.09%; in assay [17] it was 3.37%; in assay [18] it was -2.62%. Further, the inhibition in assay [19] is 0.37%; in assay [20], -9.47%.

As to `CCn1c(-c2nonc2N)nc2ccccc21`, the inhibition in assay [1] worked out at 22.5%; in assay [2], 4.06%; in assay [3], 4.74%; in [4], 5.52%; in assay [5] it was 13.2%; in [6], 5.56%. In addition, the inhibition in [7] is 7.11%; in assay [8], 6.31%; in assay [9] it was 5.79%; in assay [10], -1.3%; in [11] it was -1.31%; in [12], 5%. Also, the inhibition in assay [13] amounted to 6.81%; in assay [14], 3.34%; in assay [15] it was 2.08%; in assay [16], 1.86%; in [17], 4.13%; in assay [18], 5.02%. In addition, the inhibition in [19] was found to be 8.78%; in [20], 0.13%.

These data come from ChEMBL document CHEMBL1961873, “Compounds: GSK PKIS; Assays: Nanosyn kinase panel” (2012).
